Rows were chosen to be rich in hits. Some 3.7% of all compounds tested hit in one or more screens of this group.
BH1578 lux ind = inducers of Vibrio cholerae quorum light production without autoinducers | V. cholerae BH1578 lux reporter, luminescence, 6 h | activation, % at 18.7 µM | hit rate 0.16% among 350,000; in the data active means activation mostly above about 9.7%, no sharp cut-off; inconclusive means no clear call, values can overlap the other calls; inactive means mostly below about 3.7%
Autofluor counter = flagged as autofluorescent in microsphere protease counterscreen | compound autofluorescence counterscreen, microsphere flow cytometry; hits give high values | fluorescence intensity (concentration not given with the values) | hit rate 3.1% among 360,000 | AID 624483; in the data active means fluorescence intensity above about 16000; inconclusive means no clear call, values can overlap the other calls
Anthrax LF prot = inhibitors of Bacillus anthracis lethal factor protease; multiplex microsphere protease cleavage assay, LF; P15917; inhibition, % at 10 µM; AID 588501; hit rate 0.12% among 360,000; further: plate controls were buffer without enzyme for full effect and enzyme alone for no effect
BJeLR viability = kills HRASV12-expressing BJeLR cells. BJeLR (HRASV12) viability, CellTiter-Glo ATP luminescence, 48 h. AID 1554. hit rate 0.17% among 300,000. inhibition, % (concentration not given with the values); in the data active means inhibition above about 50%; inconclusive means no clear call, values can overlap the other calls
BoNT-A LC inh2 = blocks Botulinum neurotoxin A light chain protease; hit rate 0.17% among 360,000; inhibition, % at 10 µM; multiplex microsphere protease substrate cleavage, flow cytometry; further: plate controls were buffer without enzyme for full effect and enzyme alone for no effect
BoNT F protease = BoNT F light chain protease inhibition. Multiplex microsphere protease cleavage assay, flow cytometry. inhibition, % at 10 µM. hit rate 0.22% among 360,000; in the data active means inhibition above about 35%, passing the limit was not always enough; inconclusive means no clear call, values can overlap the other calls; further: plate controls were buffer without enzyme for full effect and enzyme alone for no effect
BoNTA LC inh 1 = BoNT/A light chain protease inhibition; multiplex microsphere protease assay, flow cytometry; hit rate 3% among 720; AID 602139; inhibition, % at 10 µM; shares compounds with BoNT F protease; in the data active means inhibition above about 32%
BoNTF LC inh 1 = blocks botulinum neurotoxin F light chain protease; shares compounds with BoNT F protease; multiplex microsphere protease cleavage assay, flow cytometry; inhibition, % at 10 µM; AID 602140; 720 tested, under 10 active; call rule not given here
Anthrax LF CP1 = Bacillus anthracis lethal factor protease inhibition; AID 602142; inhibition, % at 10 µM; shares compounds with BoNT F protease; 720 tested, under 10 active; multiplex microsphere protease cleavage assay, LF; call rule not given here
* = called active by the depositor; i = inactive; ? = inconclusive; · = not tested or not shown. Unless noted, no stated cut-off is given here; in the data, active means inhibition above about 30%; inconclusive means no clear call, values can overlap the other calls; inactive means below that.

SMILES	BH1578 lux ind	Autofluor counter	Anthrax LF prot	BJeLR viability	BoNT-A LC inh2	BoNT F protease	BoNTA LC inh 1	BoNTF LC inh 1	Anthrax LF CP1
COc1cc(SC)ccc1C(=O)NCCN1CCOCC1	0	4147	37*	-12	4	?	-1	-2	-4
COc1cccc(C(O)c2nc(-c3cccc(C(F)(F)F)c3)cs2)c1 (configuration not stated)	i	4070	0	·	0	-2	·	·	·
CC(C)CNS(=O)(=O)c1ccc(CCC(=O)NC2CCCCC2)cc1	-1	3071	59*	3	-1	11	-1	-5	-1
O=C(Cc1cccc(C(F)(F)F)c1)NCc1ccc(Cl)cc1	0	2705	0	1	0	0	·	·	·
COc1ccccc1NC(=O)c1sc2nc(Cc3ccccc3)cc(C(F)(F)F)c2c1N	0	7395	16	-2	30*	12	6	-2	2
CN1CCN(c2ccc(CNC(=O)C3(C)Cc4c(-c5ccc6c(c5)OCO6)ccnc4O3)cc2)CC1 (configuration not stated)	0	3889	0	·	0	3	·	·	·
COc1cncc(C#Cc2ccccn2)c1	·	4453	-6	·	0	-5	·	·	·
FC(F)(F)c1cccc(N2CCN(Cc3ccoc3)CC2)c1	i	10628	-5	7	0	2	·	·	·
CCCn1c(SC(C)C(=O)NC2CCCC(C)C2C)n[nH]c1=O (configuration not stated)	-6	3141	0	·	0	4	·	·	·
CC(NC(=O)c1ccccc1)c1ccc(Br)cc1 (configuration not stated)	0	4597	2	-6	0	0	·	·	·
CCC(C)NC(=O)CSc1nc2c(sc(=S)n2Cc2ccco2)c(=O)n1-c1ccccc1 (configuration not stated)	-1	5479	2	3	0	4	·	·	·
COc1cccc(Cn2c3ccc(NC(=O)CCc4ccc(F)cc4)cc3c(=O)n2C)c1	0	3657	-8	·	0	-1	·	·	·
COc1ccc(NC(=O)C2(C)CCN2C(=O)c2ccccc2CCc2ccccc2)cc1OC (configuration not stated)	0	3641	0	·	0	7	·	·	·
C(#Cc1ccccc1)CN1CCOCC1	0	4359	-8	3	0	-6	·	·	·
CC(=O)Nc1cccc(-n2nnc(SCC(N)=O)n2)c1	-1	4411	1	3	0	7	·	·	·
CCOC(=O)C1CCCN(C(=O)c2cccnc2Oc2ccccc2)CC1 (configuration not stated)	-1	3956	-8	·	0	-2	·	·	·
O=S(=O)(CCSc1ccc(C(F)(F)F)cn1)c1ccccc1	-1	4484	-2	0	0	5	·	·	·
COC(=O)c1ccc2c(c1)NC(=O)C(N(CC(C)C)CC(C)C)S2 (configuration not stated)	i	4793	-11	-5	0	4	·	·	·
Cc1[nH]c(=O)[nH]c(=O)c1CSc1nnc([C@@H](NC(=O)OC(C)(C)C)C(C)C)o1	2	2482	0	7	0	7	·	·	·
CC1(C)CC(Cc2ccc(Cl)nc2)N(C(=O)OC(C)(C)C)C1 (configuration not stated)	0	3813	0	·	0	-2	·	·	·
N#Cc1ccc(S(=O)(=O)N2CCCCC2c2cc(C(=O)NCc3ccccc3)no2)cc1 (configuration not stated)	0	3372	-5	·	0	-1	·	·	·
CC(C)CCn1c(-c2nonc2N)nc2ccccc21	-1	3532	-7	-1	1	32	-1	-4	-2
COc1ccc2nc(C(c3ccc(C)cc3)n3c(-c4ccccc4Br)nc4ccccc43)[nH]c2c1 (configuration not stated)	·	5682	-1	·	-1	-8	·	·	·
COc1ccc(N(C(=O)c2snc(C(N)=O)c2N)C(C(=O)NCC2CCCO2)c2ccc3ncccc3c2)cc1OC (configuration not stated)	i	3435	1	0	-2	38*	0	-7	1
C=CCSc1nnc(-c2cc(Br)ccc2N)c(=O)[nH]1	0	4053	-4	-6	2	-2	·	·	·
SMILES	BH1578 lux ind	Autofluor counter	Anthrax LF prot	BJeLR viability	BoNT-A LC inh2	BoNT F protease	BoNTA LC inh 1	BoNTF LC inh 1	Anthrax LF CP1
O=C(c1cc2ccccc2o1)N1CCN(Cc2nc3ccccc3s2)CC1	i	2911	-5	·	0	-5	·	·	·
CCOC(=O)c1cnc2c(C(=O)OCC)cnn2c1N	1	4174	31*	2	1	?	1	0	3
C[C@@H]1CN([C@H](C)CO)C(=O)CCCn2nncc2CO[C@@H]1CN(C)C(=O)NC1CCCCC1	i	3821	2	·	0	-6	·	·	·
COc1cccc(OCCNC(=O)c2cc(OC)c(OC)c(OC)c2)c1	-1	3054	-14	-16	0	40*	-1	0	2
OC(CNCc1ccccc1F)COc1cccc2ccccc12 (configuration not stated)	0	3445	6	-2	2	35*	1	-8	0
CCn1c(SCC(=O)N2CCCCCC2)nc2ccccc2c1=O	0	2937	-4	7	-1	-12	·	·	·
Cc1nn(-c2ccccc2)c(-c2ccccc2[N+](=O)[O-])c1CC#N	·	6131	-2	·	0	-7	·	·	·
N#CCCCSc1nnc(CSc2nc3ccccc3s2)n1-c1ccccc1	i	2899	-2	-8	0	-7	·	·	·
Cc1ccc(OCCCC(=O)Nc2ccc(S(N)(=O)=O)cc2)cc1	-2	4147	-4	4	5	41*	0	-2	-3
COc1cc([C@@H]2C[C@H]3CN(c4ccccc4)C(=O)[C@]34CCCN24)cc(OC)c1OC	-1	9522	-2	2	-2	5	·	·	·
O=C(O)c1ccc(NS(=O)(=O)c2cccc(C(=O)Nc3ccc(Br)cc3)c2)cc1	0	4139	31*	-14	-2	?	-1	0	1
Cc1c(C(=O)Nc2ccccc2[N+](=O)[O-])csc1-c1ccccc1	0	2581	-1	5	5	39*	-1	-6	-2
O=C(CN1c2cccc3cccc(c23)S1(=O)=O)NCc1ccccc1Cl	-6	4095	-2	·	0	-2	·	·	·
OC(Cc1ccccc1)c1ncc(-c2ccc3ccccc3c2)[nH]1 (configuration not stated)	i	3606	-6	·	0	-2	·	·	·
CCc1nc(SCC(=O)NCCc2ccccc2)n[nH]1	-1	3454	-6	-7	1	35*	1	0	3
Cc1nn(Cc2ccccc2)c(C)c1NC(=O)c1cc2nc(-c3ccco3)cc(C(F)(F)F)n2n1	i	·	·	-7	·	·	-1	1	4

Source: PubChem BioAssay
